Test results: PubChem BioAssay (NCI)
This is part of a sample that, as a whole, favours compounds with a hit. Of some 83,000 tested, about 20% had one in any assay.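 Activity criterion: percent growth below 10, measured after cells in 96-well plates were exposed to a single compound concentration for 48 hours.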 The source made the active and inactive calls.

Experiments:
Assay in all cases: NCI-60 one-dose screen, 48 h (100 = growth as untreated, 0 = no growth, -100 = all killed)
Settings in all cases: 10 µM
[1] = tested on: K-562 leukemia
[2] = tested on: MALME-3M melanoma
[3] = tested on: MDA-MB-231 breast
[4] = tested on: RXF 393 renal
[5] = tested on: SF-268 CNS
[6] = tested on: SF-295 CNS
[7] = tested on: SF-539 CNS
[8] = tested on: UACC-257 melanoma
[9] = tested on: M14 melanoma
[10] = tested on: HCT-15 colon
[11] = tested on: HT29 colon
[12] = tested on: SNB-75 CNS
[13] = tested on: SNB-19 CNS
[14] = tested on: U251 CNS
[15] = tested on: PC-3 prostate
[16] = tested on: SK-MEL-5 melanoma
[17] = tested on: UACC-62 melanoma
[18] = tested on: LOX IMVI melanoma
[19] = tested on: SK-MEL-28 melanoma
[20] = tested on: SK-MEL-2 melanoma

Measured: growth

Nc1nc(N)c2c(ccc3nccc32)[nH]1
active: [8] -9.73% | [15] 7.39%
inactive: [1] 16.6% | [2] 58.7% | [3] 73.5% | [4] 56.5% | [5] 46.6% | [6] 34.4% | [7] 57.9% | [9] 28.7% | [10] 46.9% | [11] 27% | [12] 79.2% | [13] 62.4% | [14] 36% | [16] 41.2% | [17] 47.2% | [18] 23% | [19] 83.4% | [20] 57.6%

CS(=O)(=O)Nc1ccc(Nc2c3ccccc3nc3cc(N)ccc23)cc1
inactive: [1] 22.7% | [3] 85.8% | [4] 64.2% | [5] 13% | [10] 73.6% | [11] 55.9% | [12] 38.8% | [13] 22.2% | [15] 51.3% | [17] 40.2% | [18] 23.4% | [19] 42.3% | [20] 25.1%
active: [2] -32.7% | [6] -23.3% | [7] 2.88% | [8] 0.44% | [9] 7.54% | [14] 3.29% | [16] 5.37%

COc1ccc2c(c1)O/C(=C\c1ncc([N+](=O)[O-])n1C)C2=O
active: [1] 1.57% | [2] -65.6% | [3] -10.3% | [4] -72% | [5] -17.6% | [6] -34.6% | [7] -60.9% | [8] -57% | [9] -54.6% | [10] 2.5% | [11] -13.6% | [12] 3.5% | [13] 2.04% | [14] -12.6% | [15] 7.52% | [16] -94.2% | [17] -85.1% | [18] -29.2% | [19] -31.9% | [20] -54.5%

N=C(N)c1ccc(-c2ccc(-c3cccs3)s2)cc1
inactive: [3] 75.8% | [4] 75.8% | [5] 101% | [6] 16.4% | [7] 89.5% | [8] 34.6% | [9] 30.3% | [12] 70.9% | [13] 109% | [15] 78% | [16] 31.4% | [17] 40.4% | [19] 37.7% | [20] 99%
active: [1] -56% | [2] -80.1% | [10] 0.674% | [11] -53.8% | [14] -48.5% | [18] -81.7%

COc1ccc(-c2nsc3c2NC(=O)CC3c2ccc(F)cc2)cc1 (stereo not drawn)
inactive: [1] 10.1% | [2] 31.1% | [3] 68.7% | [4] 62.9% | [5] 63.4% | [6] 37.5% | [7] 43.9% | [8] 58.3% | [9] 24% | [10] 24.4% | [12] 63.5% | [13] 72.5% | [14] 33.6% | [15] 39.1% | [16] 20.5% | [17] 51.2% | [18] 44.4% | [19] 57.5%
active: [11] 4.71% | [20] -11.7%

C(CCCC1=NCCO1)CCCC1=NCCO1
inactive: [1] 110% | [2] 106% | [3] 104% | [4] 95.6% | [5] 104% | [6] 101% | [7] 101% | [8] 104% | [9] 109% | [10] 99.3% | [11] 118% | [12] 77.5% | [13] 97.8% | [14] 97.9% | [15] 98% | [16] 99.7% | [17] 93% | [18] 94% | [19] 95.4% | [20] 98.3%

CC(C)(C)c1ccc(N2CSC(=S)N(c3ccc(C(C)(C)C)cc3)C2)cc1
active: [8] -6.73%
inactive: [1] 90.1% | [2] 85.8% | [3] 97.4% | [4] 144% | [5] 109% | [6] 99.9% | [7] 97.9% | [9] 95.9% | [10] 94.7% | [11] 105% | [12] 76.1% | [13] 95.4% | [14] 100% | [15] 73.8% | [16] 96.3% | [17] 94.9% | [18] 101% | [19] 105% | [20] 101%

CC(C)C[C@H](NC(=O)[C@H](Cc1cccc2ccccc12)NS(=O)(=O)c1cccc2cccnc12)B(O)O
inactive: [4] 15.9% | [8] 15.4%
active: [1] -17.7% | [2] -76.9% | [3] -4.94% | [5] 0.092% | [6] -70.5% | [7] -34.1% | [9] -47.4% | [10] -65.8% | [11] -56.6% | [12] -51.9% | [13] 8.26% | [14] -52.9% | [15] -23.2% | [16] -85.8% | [17] -50.9% | [18] -78.7% | [20] -41.2%

COc1ccc2c(c1)O/C(=C\c1ccc([N+](=O)[O-])s1)C2=O
inactive: [2] 80% | [3] 37.4% | [6] 69% | [7] 34.5% | [8] 64.4% | [9] 30.3% | [12] 55.5% | [13] 67.3% | [14] 14.7% | [15] 14% | [16] 60% | [17] 30.6% | [18] 15.7% | [19] 81.4% | [20] 55.3%
active: [1] -1.48% | [4] -17.3% | [5] -9.02% | [10] 0.318% | [11] -12.3%

Clc1cc2c(c(CSc3nc4ccccc4n4cccc34)c1)OCOC2
inactive: [1] 74.4% | [2] 88.2% | [3] 65.8% | [4] 34.2% | [5] 85.4% | [6] 79.5% | [7] 67.2% | [8] 61.3% | [9] 87.5% | [10] 71.4% | [11] 88.3% | [12] 62% | [13] 107% | [14] 85.9% | [15] 60.5% | [16] 83.7% | [17] 112% | [18] 87.5% | [19] 92.8% | [20] 79.7%

c1ccc(CO[C@H]2CO[C@H]3[C@@H]2OC[C@H]3OCc2ccccc2)cc1
inactive: [1] 106% | [2] 144% | [3] 112% | [4] 119% | [5] 102% | [6] 95.3% | [7] 110% | [8] 108% | [9] 104% | [10] 99.1% | [11] 107% | [12] 111% | [13] 101% | [14] 104% | [15] 90.6% | [16] 101% | [17] 95.9% | [18] 98.4% | [19] 105% | [20] 104%

CCCCCCNC(=O)Oc1ccc(/C(=C(/CC)Cc2ccccc2)c2ccc(OCCN3CCCCC3)cc2)cc1
inactive: [1] 24% | [2] 93.1% | [3] 83.6% | [4] 73.8% | [5] 80.9% | [6] 114% | [7] 91.9% | [8] 86.1% | [9] 94.7% | [10] 39% | [11] 20.3% | [12] 80.2% | [13] 85.9% | [14] 69.3% | [15] 73.2% | [16] 84.5% | [17] 99.5% | [18] 96.8% | [19] 96.4% | [20] 91.3%

COc1cc(-c2cc(-c3cc4c([nH]c5ccccc54)c(-c4cc(OC)c(OC)c(OC)c4)n3)cc(-c3ccccc3)n2)cc(OC)c1OC
inactive: [1] 16.7% | [2] 58.3% | [3] 45.6% | [4] 72.6% | [5] 78.7% | [6] 26.8% | [7] 66% | [8] 89% | [9] 50.9% | [10] 51.6% | [11] 44.4% | [12] 36.2% | [13] 66% | [14] 62.1% | [15] 48.3% | [16] 40.1% | [17] 40% | [18] 59.5% | [19] 62.5% | [20] 46%

Cn1c([N+](=O)[O-])cnc1/C=C1\Oc2ccccc2C1=O
active: [1] 3.53% | [2] -71.1% | [3] -31.7% | [4] -68.9% | [5] -49% | [6] -1.94% | [7] -43.4% | [8] -57% | [9] -43.3% | [10] 6.69% | [11] -23.7% | [13] -17.3% | [14] -12.6% | [15] -21.4% | [16] -94.1% | [17] -90% | [18] -50.2% | [19] -25.9% | [20] -53.3%
inactive: [12] 43.8%

CN(C)CCN1C(=O)c2cccc3cc(N)cc(c23)C1=O
inactive: [2] 17.4% | [3] 57% | [4] 18.3% | [5] 37.8% | [6] 21.1% | [7] 33.4% | [9] 42% | [10] 11.8% | [13] 24.5% | [14] 18.4% | [15] 12.6% | [17] 13.3% | [20] 29.1%
active: [1] 3.5% | [8] 5.64% | [11] 9.24% | [12] -5.61% | [16] 8.79% | [18] 6.24%

Cc1cc(C)c(NC(=O)c2sc3nc4c(cc3c2N)C(=O)CCC4)c(C)c1
inactive: [1] 19.8% | [2] 42.1% | [3] 35.7% | [5] 38.6% | [8] 48.7% | [9] 16.4% | [10] 31.8% | [13] 40.2% | [14] 21.1% | [15] 23.5% | [16] 11.3% | [17] 23.2% | [18] 50.6% | [19] 56% | [20] 36.1%
active: [4] -6.66% | [6] -11.3% | [7] -6.5% | [11] 0.48% | [12] 0%
